Results on 22 sequences are retold here after the OligoGym collection.
Also: reference of the scale not given here.

One assay deals with STUB1. In words: pooled miR-30 sensor sort-seq; sequence = guide strand. The settings on record: shRNA.
In the case of TTGCGGTCGTAGGTGATGCCAC, the sensor-assay potency score (higher = more potent) was -0.555.

TTGCCACACAGGTAGTCGGGGA: the sensor-assay potency score (higher = more potent) was -0.252.

On to TAGCTCTCCATCTCCAGCTGGC, for which the sensor-assay potency score (higher = more potent) is -0.433. The sequence TTCAGGTAGCACAAGGCCCGGT registered a sensor-assay potency score (higher = more potent) of -0.567. The same measure, in the same setting: in the case of TTCGCGATTCGAAGAGCGCTGG it was -0.358; in that of TGCTCCTCGATGTCCTTGCGGT, -0.704; in that of TAATACACGGCCACCAGCGGGT, -0.893. Still for that read-out and setting: the value for TTCCAGCGCTTCTTCTTCGCGA was -0.702. As to TTGAGCTCCTGCGCGCTCGGGC, the sensor-assay potency score (higher = more potent) is -0.67. The sequence TTATTACACAGATAGTGGCGGC came in with a sensor-assay potency score (higher = more potent) of 0.272. In the case of ATAGCTCTCCATCTCCAGCTGG, the sensor-assay potency score (higher = more potent) was -0.665. TTCCTCTTCTCATCCACCTGAG gave a sensor-assay potency score (higher = more potent) of -0.167.

A further assay concerns the target STX12. The description is as above. The settings on record: shRNA.
TTTTCCTGTAGCTTGCTTGAGT showed a sensor-assay potency score (higher = more potent) of 0.00107. TACCCTTCTCTGCACAGCCTGG displayed a sensor-assay potency score (higher = more potent) of -1.07. TTTTCTGATAGTAAGCAGCTCG: the sensor-assay potency score (higher = more potent) amounted to 0.207.

Sequence TTGTGGAGTGTTGTAACTGTTG yielded a sensor-assay potency score (higher = more potent) of -1.19. The same measure, in the same setting: in the case of TAGCTTGCTTGAGTCCTGCTTA it was -0.146; in that of TAACTGTTGCAGATTTTCCTGT, 0.412. In turn, TCTGATAGTAAGCAGCTCGCTG displayed a sensor-assay potency score (higher = more potent) of -0.759. Still for that read-out and setting: in the case of TTGTCTAAAACTATGCATGGAG it was -0.297; in that of TTTTTGTCTAAAACTATGCATG, -0.984; in that of TTTAATAAGTTCCAAATCCTGC, -0.773.
